From the supplement of paper PMC11172423

Legend:
[1] = system: Falciformispora senegalensis CBS197.79; assay: growth relative to untreated control; higher = less inhibition, active = 20 or less
Outline: (§1)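 Compound at 100 or 25 µM was applied for 7 days at 37 °C to hyphal fragments of M. mycetomatis MM55 or F. senegalensis CBS197.79 in 96-well plates. Fragments were suspended in colourless RPMI 1640 with L-glutamine and MOPS at 68–72% transmission at 660 nm, and viability was read with MTS (2 h, 490 nm) or resazurin (600 nm). Growth is reported as blank-corrected metabolic activity relative to the blank-corrected untreated growth control.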

[2] = system: Madurella mycetomatis MM55; assay: as above
Outline: as §1

Measured: growth

CC(C)CC(NCCc1ccccc1O)c1ccccn1 (stereo not drawn)
inactive: [1]; 25 µM 99.8% | [1]; 100 µM 78.8% | [2]; 25 µM 41.8% | [2]; 100 µM 41.6%

N#C/C(C(=O)c1ccccc1Cl)=C1\NC(c2ccccc2)=CS1
inactive: [1]; 25 µM 90.5% | [1]; 100 µM 100% | [2]; 25 µM 79.7% | [2]; 100 µM 45.4%

CN(C)C(=O)COC(=O)Cc1ccc(OC(=O)c2ccc(NC(=N)N)cc2)cc1
inactive: [1]; 25 µM 112% | [1]; 100 µM 108% | [2]; 25 µM 77.6% | [2]; 100 µM 93.2%

CNCc1[cH-]ccc1CNc1ccnc2cc(Cl)ccc12.[Fe+2].c1cc[cH-]c1
active: [1]; 25 µM 10.2% | [1]; 100 µM 14.6% | [2]; 25 µM 2.78% | [2]; 100 µM 2.49%

NS(=O)(=O)c1cc2c(cc1Cl)NC=NS2(=O)=O
inactive: [1]; 25 µM 103% | [1]; 100 µM 103% | [2]; 25 µM 108% | [2]; 100 µM 96.2%

CC(C)CC(NC(=O)N1CCOCC1)C(=O)NC(/C=C/S(=O)(=O)c1ccccc1)CCc1ccccc1 (stereo not drawn)
inactive: [1]; 25 µM 90.8% | [1]; 100 µM 93.9% | [2]; 25 µM 86.4% | [2]; 100 µM 96.5%

O=C(Nc1cc(Cl)cc(Cl)c1O)c1c(O)c(Cl)cc(Cl)c1Cl
inactive: [1]; 25 µM 89.9% | [2]; 25 µM 39%
active: [1]; 100 µM 12.5% | [2]; 100 µM 3.21%

CNC(=O)c1cc(-c2n[nH]c3ccc(-c4nc(C5CCCN5)n[nH]4)cc23)ccc1F (stereo not drawn)
inactive: [1]; 25 µM 105% | [1]; 100 µM 106% | [2]; 25 µM 98.4% | [2]; 100 µM 71.5%

CCO[C@@H]1[C@@H](OC)[C@H](C)O[C@@H](O[C@@H]2C[C@H]3CC[C@@H]4[C@@H](C=C5C(=O)[C@H](C)[C@@H](O[C@H]6CC[C@H](N(C)C)[C@@H](C)O6)CCC[C@H](CC)OC(=O)C[C@H]54)[C@@H]3C2)[C@@H]1OC
inactive: [1]; 25 µM 96.5% | [1]; 100 µM 85.7% | [2]; 25 µM 107% | [2]; 100 µM 128%

O=C(O)c1ccc2c(c1)nc(Nc1cccc(Cl)c1)c1ccncc12
inactive: [1]; 25 µM 97.2% | [1]; 100 µM 97.3% | [2]; 25 µM 125% | [2]; 100 µM 78.1%

CC(=O)c1nn(-c2c(Cl)cc(C(F)(F)F)cc2Cl)c(N)c1S(C)=O (stereo not drawn)
inactive: [1]; 25 µM 94.6% | [1]; 100 µM 83.2% | [2]; 25 µM 119% | [2]; 100 µM 107%

c1ccc(CCc2nc3cccnc3n2C2CCN(C3CCN(Cc4ccccc4)CC3)CC2)cc1
active: [2]; 100 µM 5.59%
inactive: [1]; 25 µM 86.3% | [1]; 100 µM 49.8% | [2]; 25 µM 63.2%

CCCNc1nc(NC2CCCCC2)c2ccsc2n1
active: [2]; 25 µM 14.7%
inactive: [1]; 25 µM 85.5% | [1]; 100 µM 88.3% | [2]; 100 µM 48.2%

CCc1nn2c(Nc3ccncc3)cc(C)nc2c1-c1ccccc1
inactive: [1]; 25 µM 88.3% | [1]; 100 µM 92.6% | [2]; 25 µM 96.8% | [2]; 100 µM 75.7%

Cc1cccnc1Nc1cn2cc(-c3cccc(OCC(F)(F)F)n3)ccc2n1
active: [2]; 100 µM 8.06%
inactive: [1]; 25 µM 96.5% | [1]; 100 µM 86.9% | [2]; 25 µM 119%

CC(C)(C)NCc1ccc(Nc2ccnc3cc(Cl)ccc23)cc1O
inactive: [1]; 25 µM 95.8% | [2]; 25 µM 79.1%
active: [1]; 100 µM 17.1% | [2]; 100 µM 3.73%

COc1cc(NC(=O)Nc2cccc(CNC(=O)O[C@H]3CCOC3)c2)ccc1-c1cnco1
inactive: [1]; 25 µM 100% | [1]; 100 µM 102% | [2]; 25 µM 100% | [2]; 100 µM 81.8%

C[C@H](/N=C(\N)c1cc2c(F)cc(F)cc2[nH]1)c1ccccc1
inactive: [1]; 25 µM 98.5% | [2]; 25 µM 35%
active: [1]; 100 µM 15.3% | [2]; 100 µM 5.98%

Cc1cc(Nc2cn3cc(-c4cnn(C(F)F)c4)ccc3n2)nc(C)n1
inactive: [1]; 25 µM 94.1% | [1]; 100 µM 83.8% | [2]; 25 µM 95.2% | [2]; 100 µM 58.6%

CCCC(CCC)C(=O)O
inactive: [1]; 25 µM 112% | [1]; 100 µM 106% | [2]; 25 µM 76% | [2]; 100 µM 79.4%

O[C@@H](CNC[C@H](O)[C@H]1CCc2cc(F)ccc2O1)[C@@H]1CCc2cc(F)ccc2O1
active: [1]; 25 µM 5.42% | [1]; 100 µM 12.3% | [2]; 25 µM 5.79% | [2]; 100 µM 3.82%

COc1ccc2c(O[C@@H]3C[C@H]4C(=O)N[C@]5(C(=O)NS(=O)(=O)C6CC6)C[C@H]5/C=C\CCCCN(C)C(=O)[C@@H]4C3)cc(-c3nc(C(C)C)cs3)nc2c1C
inactive: [1]; 25 µM 103% | [1]; 100 µM 100% | [2]; 25 µM 87.1% | [2]; 100 µM 74.8%

O=C(NCCN1CCCCC1)c1cncc(-c2ccc(Cl)c(Cl)c2)c1
inactive: [1]; 25 µM 95.7% | [1]; 100 µM 30.1% | [2]; 25 µM 52.1%
active: [2]; 100 µM 5.8%

CN1[C@H]2CC[C@H]1CC(OC(c1ccccc1)c1ccccc1)C2 (stereo partly drawn)
inactive: [1]; 25 µM 103% | [1]; 100 µM 103% | [2]; 25 µM 82.4% | [2]; 100 µM 84.3%

CC(C)(C)[S@@](=O)N1Cc2cc(C(=O)NCCc3ccncc3)nc(-c3cccc(-c4ccccc4)c3)c2[C@H]1CCO
inactive: [1]; 25 µM 82.6% | [1]; 100 µM 102% | [2]; 25 µM 67.6% | [2]; 100 µM 52.9%

OC[C@H]1NC[C@H](O)[C@@H](O)[C@H]1O
inactive: [1]; 25 µM 94.7% | [1]; 100 µM 100% | [2]; 25 µM 101% | [2]; 100 µM 91.1%

Nc1nc(NC2CC2)c2ncn([C@H]3C=C[C@@H](CO)C3)c2n1
inactive: [1]; 25 µM 94.3% | [1]; 100 µM 107% | [2]; 25 µM 97% | [2]; 100 µM 83.8%

Cc1nn(-c2cccc(Cl)c2)c2c1C(C(=O)c1ccc3c(c1)OCO3)CC(=O)N2 (stereo not drawn)
inactive: [1]; 25 µM 87.3% | [1]; 100 µM 91.7% | [2]; 25 µM 68.8% | [2]; 100 µM 88.3%

Nc1nonc1-c1nc2c(-c3cccc(Cl)c3)nccc2n1CCCNC(=O)Cc1ccc(Cl)cc1
inactive: [1]; 25 µM 90% | [1]; 100 µM 110% | [2]; 25 µM 80.5% | [2]; 100 µM 121%

CCN(CC)Cc1ccccc1CNc1ccnc2ccsc12
active: [2]; 100 µM 5.38%
inactive: [1]; 25 µM 103% | [1]; 100 µM 28.1% | [2]; 25 µM 75.4%

COc1ccc(CCN(Cc2cccs2)C(=O)c2cc3sccc3n2C)cc1OC
active: [2]; 25 µM 5.66%
inactive: [1]; 25 µM 97.9% | [1]; 100 µM 113% | [2]; 100 µM 31.3%

CNC(=O)c1cc(Oc2ccc(NC(=O)Nc3ccc(Cl)c(C(F)(F)F)c3)cc2)ccn1
inactive: [1]; 25 µM 103% | [1]; 100 µM 94.4% | [2]; 25 µM 45.7% | [2]; 100 µM 35.1%

Cc1ccc(-c2ccc(C3(CN)CCOCC3)cc2)cn1
active: [2]; 100 µM 6.97%
inactive: [1]; 25 µM 59% | [1]; 100 µM 25.4% | [2]; 25 µM 41.4%

CCN1C(=O)N(CCC(C)C)C2(CCN(Cc3cc(O)cc(Cl)c3)CC2)C1=O
inactive: [1]; 25 µM 91% | [1]; 100 µM 92.9% | [2]; 25 µM 99.4% | [2]; 100 µM 104%

CC(C)C[C@H](NC(=O)[C@@H](NC(=O)c1cccc(-c2ccccc2)n1)[C@@H](C)O)B(O)O
inactive: [1]; 25 µM 102% | [1]; 100 µM 99% | [2]; 25 µM 99.4% | [2]; 100 µM 88.5%

Cc1cc2ncc(C(=O)NCC(C)(C)NCC(=O)N3CCC[C@H]3C#N)cn2n1
inactive: [1]; 25 µM 105% | [1]; 100 µM 102% | [2]; 25 µM 82.4% | [2]; 100 µM 84.8%

Cc1cccnc1-c1noc(-c2ccccc2)n1
inactive: [1]; 25 µM 99.3% | [1]; 100 µM 98% | [2]; 25 µM 49.2% | [2]; 100 µM 87.4%

COC(=O)N[C@H](C(=O)N1CCC[C@H]1c1ncc(-c2ccc(-c3ccc(-c4cnc([C@@H]5CCCN5C(=O)[C@@H](NC(=O)OC)C(C)C)[nH]4)cc3)cc2)[nH]1)C(C)C
inactive: [1]; 25 µM 114% | [1]; 100 µM 99.8% | [2]; 25 µM 82.5% | [2]; 100 µM 85.6%

COc1ccc(Cl)cc1-c1nc(C(=O)NCCN2CCCCC2)c(C(C)C)s1
inactive: [1]; 25 µM 94.5% | [1]; 100 µM 77.6%
active: [2]; 25 µM 14.8% | [2]; 100 µM 6.6%

O=C(NC(CCO)C1CCCCC1)c1cc2ccc(C(F)(F)F)cc2[nH]1 (stereo not drawn)
inactive: [1]; 25 µM 79.2% | [1]; 100 µM 100% | [2]; 25 µM 101% | [2]; 100 µM 85.3%

CC(C)NCc1cccc(-c2ccc(NC(=O)c3cccc(C#N)c3)cc2)c1
inactive: [1]; 25 µM 86.2% | [1]; 100 µM 27.9% | [2]; 25 µM 87.5%
active: [2]; 100 µM 5.95%

OC(Cn1cncn1)(Cn1cncn1)c1ccc(F)cc1F
inactive: [1]; 25 µM 106% | [1]; 100 µM 105% | [2]; 25 µM 76%
active: [2]; 100 µM 4.95%

COc1cccc2c1CCCC2CCCN1CCN(C2CCCCC2)CC1 (stereo not drawn)
inactive: [1]; 25 µM 101% | [1]; 100 µM 103% | [2]; 25 µM 75.4% | [2]; 100 µM 68.7%

CCN1CCC(c2cc(C)c3nc(-c4cc5c(C)nc(C)cn5n4)cc(=O)n3c2)CC1
inactive: [1]; 25 µM 104% | [1]; 100 µM 107% | [2]; 25 µM 80.2% | [2]; 100 µM 89.8%

C[C@@H](C1CCCCC1)n1c(-c2cc3c(cc2Br)OCO3)nc2cc(C(=O)Nc3ccc(C#N)cc3)ccc21
inactive: [1]; 25 µM 106% | [1]; 100 µM 102% | [2]; 25 µM 109% | [2]; 100 µM 89%

CC[C@H](C)[C@H]1O[C@]2(C=C[C@@H]1C)C[C@@H]1C[C@@H](C/C=C(\C)[C@@H](O[C@H]3C[C@H](OC)[C@@H](O[C@H]4C[C@H](OC)[C@H](NC(C)=O)[C@H](C)O4)[C@H](C)O3)[C@@H](C)/C=C/C=C3\CO[C@@H]4[C@H](O)C(C)=C[C@@H](C(=O)O1)[C@]34O)O2
inactive: [1]; 25 µM 101% | [1]; 100 µM 91.4% | [2]; 25 µM 74.9% | [2]; 100 µM 116%

Cc1nn(C)c(Oc2ccccc2)c1C=NOCc1ccc(C(=O)OC(C)(C)C)cc1
inactive: [1]; 25 µM 95% | [1]; 100 µM 89% | [2]; 25 µM 83.5% | [2]; 100 µM 102%
